We go through 40 compounds from PubChem BioAssay (NCATS).

Values joined by “and” are separate entries in the source; they are usually repeats but may differ in a detail not shown here. Equal values may be shown once. Results filed as inconclusive are left out. Entries that show only a call come without a potency. Values without a mark were called inactive. Active and inactive are the calls of the source. Calls follow the shape of the dose curve; as a rule, active = well fitted cell-killing curve with a large enough effect; inconclusive = small, poorly fitted or top-dose-only effect, or effect the other way; inactive = flat fitted curve, though single readings scatter.
Potency is read from the fitted curve at half-maximal effect.

This test concerns CAOV3. The test is described as follows: Primary qHTS to identify gynecologic anti-cancer compounds using libraries of approved drugs and bioactive compounds (AID 1345084). Also: nearly all actives have a fitted effect of over 55% in size. The following applies: Gynecologic cancer cell panel viability, ATPlite luminescence, 48 h; series mostly up to 57.5 µM. From the text:
National Center for Advancing Translational Sciences [NCATS] Assay Overview: Chemotherapeutic drug responses vary from cancer to cancer and from patient to patient. These variations could be caused by a number of factors including patient genomic background, tumor mutations, tumor heterogeneity, and aspects of drug treatment. Chemotherapeutic drug resistance is also a common issue and can lead to ineffective treatment and patient death. Here we have profiled the cell killing effects of thousands of compounds to characterize the responses in three gynecological cancers, identify cancer-selective compounds, and understand the diversity of responses to these compounds from pan-cancer suppressors to single cell line selective compounds. In this assay, we screened a 7,914 compound drug library that included approved drug and bioactive compounds in six ovarian, three cervical, and […] placental cancer cell lines using the ATPlite assay for cell viability. […] The cervical cancer cell lines included HeLa, Ca Ski, and C-33 A. The placental cancer cell lines included JEG-3. HEK 293T cells were used as the control cell line to determine the selectivity index. ATPlite is a luminescence based assay reliant on the conversion of a luciferase substrate to light in the presence of ATP. As a cytotoxic compound will suppress growth and decrease the number of cells, the concentration of ATP will decrease, and less light signal will be detected in the well.
Assay Protocol Summary: 1,000 cells in 4 uL of media were dispensed into white, solid bottom 1536-well plates using a Multidrop Combi (Thermo Scientific). The Assay plates were incubated for 16 hours at 37 C with 5% CO2 in assay plates, followed by the addition of 23 nL of DMSO or drug dissolved in DMSO. Each compound was assayed in five concentrations (0.092, 0.46, 2.3, 11.5, and 57.5 uM), using the automated Wako 1536 Pin Tool workstation and incubated at 37 C with 5% CO2 48 hours. 4 uL of ATPlite, the ATP monitoring reagent, was then added to the each well of the assay plates using the Multidrop Combi reagent dispenser followed by incubation for 15 minutes at room temperature. The resulting luminescence was measured using the ViewLux plate reader.
In the case of `CC1(C)CCC(c2ccc(Cl)cc2)=C(CN2CCN(c3ccc(C(=O)NS(=O)(=O)c4ccc(N[C@H](CCN5CCOCC5)CSc5ccccc5)c(S(=O)(=O)C(F)(F)F)c4)cc3)CC2)C1`, the Potency was 12.6 µM (active).

In the case of `COc1ccc(C(=O)CC2(O)C(=O)Nc3c(Cl)ccc(Cl)c32)cc1` (stereo not given), the Potency result was “inactive”. On the same count and under the same terms, in the case of `Clc1cccc(-c2nnnn2Cc2cccnc2)c1Cl` it was “inactive”; in that of `CNC(=O)c1cc(Oc2ccc(NC(=O)Nc3cc(C(C)(C)C)nn3-c3ccc4ncccc4c3)c(F)c2)ccn1`, “inactive”.

`OCc1ccc(-c2ccc(-c3ccc(CO)s3)o2)s1`: the Potency was 0.199 µM (active). With `Cc1nc2ccc(CN(C)c3ccc(C(=O)N[C@@H](CCC(=O)O)C(=O)O)s3)cc2c(=O)[nH]1`, the Potency result is “inactive”. Still for that read-out and setting: in the case of `Nc1nc(NCCNc2ncc(-n3ccnc3)c(-c3ccc(Cl)cc3Cl)n2)ccc1[N+](=O)[O-]` it was “inactive”; in that of `Cc1coc2c1C(=O)C(=O)c1c-2ccc2c1CCCC2(C)C`, “inactive”.

Consider `Cc1ccc(NC(=O)C2(c3ccc4c(c3)OC(F)(F)O4)CC2)nc1-c1cccc(C(=O)O)c1`, for which the Potency entry is “inactive”. On the same count and under the same terms, the value for `C[C@]12CC[C@H](O)CC1=CCC1C2CC[C@]2(C)C(n3cnc4ccccc43)=CCC12` (stereo not given in full) was “inactive”. In the case of `COc1c(OCCCN2CCOCC2)ccc2c3n(c(=NC(=O)c4cnc(N)nc4)nc12)CCN3`, the activity change, negative = cytotoxicity is -27.2% [at 11.6 µM]. For `CNC(=O)c1ccc(-c2cnc3ncc(Cc4ccc5ncccc5c4)n3n2)cc1F`, the Potency entry is “inactive”. Still for that read-out and setting: the value for `Cn1c(=O)n(-c2ccc(C(C)(C)C#N)cc2)c2c3cc(-c4cnc5ccccc5c4)ccc3ncc21` was 0.562 µM (active); that for `C[C@]1(CO)CN(c2cc(C(=O)Nc3ccc4c(c3)-c3c(c(C(N)=O)nn3-c3ccc(F)cc3)CC4)c(Cl)cn2)C[C@@]1(C)CO` was “inactive”; that for `CN(C)CC(C)(C)CNc1nn2c(-c3ccccc3)nnc2cc1C1CCC1` was “inactive”. With `CC(C)c1cc(C(=O)N2Cc3ccc(CN4CCN(C)CC4)cc3C2)c(O)cc1O`, the Potency is 3.98 µM (active). Take `C#Cc1cccc(Nc2ncnc3cc(OC)c(OCCCCCCC(=O)NO)cc23)c1`: the Potency is 7.94 µM (active).

Regarding `Cc1cn2cc(C(=O)N(C)CCO)cc(N[C@@H]3CCOc4cccc(C)c43)c2n1`, the Potency result is “inactive”. Same read-out and setting: the value for `O=c1c2ccccc2nc2n1CCc1c-2[nH]c2ccccc12` was “inactive”; that for `CNC(=O)CN1CCC(Oc2cc3c(Nc4cccc(Cl)c4F)ncnc3cc2OC)CC1` was “inactive”.

Take `CCc1cc2c(cc1N1CCC(N3CCOCC3)CC1)C(C)(C)c1[nH]c3cc(C#N)ccc3c1C2=O`: the Potency result was “inactive”.

As for `CC(C)(O)CCc1ccc(OCc2cc(-c3cccc(OC(F)F)c3)c3ncccc3c2)cc1`, the Potency result was “inactive”. Still for that read-out and setting: the value for `C[C@@H](Oc1cc(-c2cnn(C3CCNCC3)c2)cnc1N)c1c(Cl)ccc(F)c1Cl` was 11.2 µM (active) and 12.6 µM (active); that for `NCC(=O)Nc1ccc(-n2nc(C(F)(F)F)cc2-c2ccc3c(ccc4ccccc43)c2)cc1` was “inactive”; that for `Clc1cccc(-n2nnnc2NCc2ccccc2Oc2ccccn2)c1Cl` was “inactive”. On the same count and under the same terms, the value for `CCCCCCCCCC(=O)N[C@@H](Cc1c[nH]c2ccccc12)C(=O)N[C@H](CC(N)=O)C(=O)N[C@@H](CC(=O)O)C(=O)N[C@@H]1C(=O)NCC(=O)N[C@@H](CCCN)C(=O)N[C@@H](CC(=O)O)C(=O)N[C@H](C)C(=O)N[C@@H](CC(=O)O)C(=O)NCC(=O)N[C@H](CO)C(=O)N[C@@H]([C@@H](C)CC(=O)O)C(=O)N[C@@H](CC(=O)c2ccccc2N)C(=O)O[C@@H]1C` was “inactive”; that for `CCn1cc(-c2ccnc3[nH]c(-c4cccc(CN(C)C)c4)cc23)c(-c2ccc(NC(=O)N(C)C)cc2)n1` was “inactive”; that for `CNC(=O)c1ccc(N2C(=S)N(c3cnc(C#N)c(C(F)(F)F)c3)C(=O)C23CCC3)cc1F` was “inactive”. The same measure, in the same setting: the value for `NC1(Cc2ccc(Cl)cc2)CCN(c2ncnc3[nH]ccc23)CC1` was “inactive”; that for `O=C(c1cncc(Br)c1)N1CCC(N2CCCC2)CC1` was “inactive”; that for `Cc1c(C)n(Cc2ccc(-c3ccccc3C(=O)O)cc2)c2ccc(C(=O)N[C@@H](C)c3ccc([N+](=O)[O-])cc3)cc12` was “inactive”. Turning to `COc1cc2c(cc1-c1c(C)noc1C)ncc1[nH]c(=O)n([C@H](C)c3ccccn3)c12`, the Potency entry was “inactive”. On the same count and under the same terms, in the case of `NC(=O)Nc1cc(-c2cccc(F)c2)sc1C(=O)N[C@H]1CCCNC1` it was 1.58 µM (active); in that of `CCCCOc1c(C(=O)c2c(F)cc(C)cc2F)cnc2n[nH]cc12`, “inactive”; in that of `COc1cccc(-c2ccc(NC(=O)C3=C(C(=O)O)CCC3)c(F)c2)c1`, “inactive”. The same measure, in the same setting: in the case of `C=CC(=O)Nc1cccc(Oc2nc(Nc3ccc(N4CCN(C)CC4)cc3)ncc2Cl)c1` it was 7.94 µM (active); in that of `O=C1CCC[C@@H]2[C@H]3CCC[N+]4([O-])CCC[C@@H](CN12)[C@@H]34` (stereo not given in full), “inactive”.

In the case of `COc1cc(Nc2ncc(F)c(Nc3ccc4c(n3)N(COP(=O)(O)O)C(=O)C(C)(C)O4)n2)cc(OC)c1OC`, the Potency is 11.2 µM (active). As to `CC(C)c1cc(-c2n[nH]c(=O)n2-c2ccc3c(ccn3C)c2)c(O)cc1O`, the Potency result is “inactive”. On the same count and under the same terms, in the case of `CC(=O)Nc1sc2c(c1-c1nc3ccccc3s1)CNC2` it was “inactive”.
